High-throughput results from PubChem BioAssay.
This is a sample that favours compounds with a hit; in the whole collection about 3.1% have one here.
14-3-3 Bad PPI: disrupts binding of bovine 14-3-3 zeta to phospho-Bad peptide; P63103; TR-FRET 14-3-3zeta/Dy647-pBad peptide displacement, 1 h; inhibition, % at 21.7 µM; 0.71% of 220,000 active;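 active = inhibition above about 70%, limit read from the data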;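 also: 0% = full 14-3-3 plus peptide FRET controls and 100% = background without 14-3-3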
Target sequence (P63103 whole entry, looked up): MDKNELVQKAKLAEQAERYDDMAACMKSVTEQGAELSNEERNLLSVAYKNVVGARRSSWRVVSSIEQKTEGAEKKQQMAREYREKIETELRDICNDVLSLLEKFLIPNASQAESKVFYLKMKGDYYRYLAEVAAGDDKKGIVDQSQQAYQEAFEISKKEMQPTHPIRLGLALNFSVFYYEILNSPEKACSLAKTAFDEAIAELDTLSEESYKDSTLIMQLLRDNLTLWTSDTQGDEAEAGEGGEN
NCF1 inh: blocks human p47phox regulatory protein of NADPH oxidases; p47phox/p22phox peptide binding, fluorescence polarization, 2 h; inhibition, % at 24.7 µM; 0.53% of 220,000 active;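 active = inhibition above about 30%, limit read from the data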;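 also: 0% = p47phox with labelled peptide and 100% = labelled peptide alone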
Bim-Mcl-1: disrupts Bim peptide binding to human Mcl-1. Bead-based flow cytometry, Bim peptide-Mcl-1 binding. inhibition, % at 10 µM. 0.1% of 190,000 active. AID 1009; in the data active = inhibition above about 40%;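 also: 0% = no compound tracer wells and 100% = peptide blocker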
Target sequence (Q07820 whole entry, looked up): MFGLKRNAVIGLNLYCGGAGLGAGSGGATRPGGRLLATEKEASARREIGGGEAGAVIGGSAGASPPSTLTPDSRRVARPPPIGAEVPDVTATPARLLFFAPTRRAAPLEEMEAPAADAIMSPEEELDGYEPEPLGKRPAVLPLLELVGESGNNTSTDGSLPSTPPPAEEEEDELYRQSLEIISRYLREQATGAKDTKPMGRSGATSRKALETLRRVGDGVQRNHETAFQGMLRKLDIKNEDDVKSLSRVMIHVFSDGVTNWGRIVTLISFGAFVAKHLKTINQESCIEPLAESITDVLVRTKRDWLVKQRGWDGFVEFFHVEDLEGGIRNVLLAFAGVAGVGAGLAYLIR
Mcl1-Bid inh: Mcl-1/Bid interaction inhibition; inhibition, % at 21.7 µM; Q07820; TR-FRET Mcl-1/Bid-Dy647 peptide binding, 1536-well; 0.97% of 220,000 active; AID 1021;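 active = compounds that cut the binding signal by more than half at the single screening dose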;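 also: His-tagged Mcl-1 with europium anti-His antibody binding Bid BH3 peptide; 0% = Mcl-1 plus peptide wells and 100% = peptide-only wells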
Mcl1 Noxa PPI: Mcl-1/Noxa interaction inhibition; Q07820; 1.5% of 220,000 active; TR-FRET Mcl-1/Noxa peptide binding, 2 h; AID 1022; inhibition, % at 21.7 µM;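 active = compounds that cut the protein-peptide binding signal by more than 50% relative to plate controls in a single-dose test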;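 also: His-tagged Mcl-1 with rhodamine Noxa BH3 peptide and terbium anti-His antibody; 0% = Mcl-1 plus Noxa peptide wells and 100% = peptide-only wells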
The depositor's hits bear a star; · = not tested or not shown; [ ] = dose if it differs, or a comment.

SMILES	14-3-3 Bad PPI	NCF1 inh	Bim-Mcl-1	Mcl1-Bid inh	Mcl1 Noxa PPI
CCc1c(C)nc(N)nc1N1N=C1SCC(N)=O	8	-22	2	4	2
Cc1nc2ccccc2c(=O)n1-c1ccc(F)cc1	-5	32*	-2	-1	10
O=C1NC(=O)N(Cc2ccc(F)cc2)C(=O)/C1=C\C=C\c1ccco1	3	-62	·	-14	32
Fc1ccc(C2NCCc3[nH]cnc32)cc1 (stereo unspecified)	4	0	-5	-11	5
O=[N+]([O-])c1cccc(C2N3CCCN23)c1 (stereo unspecified)	2	-5	1	2	-2
Nc1c(C(=O)NCCN2CCOCC2)c2nc3ccccc3nc2n1Cc1ccco1	-5	-47	3	-9	76*
CC1=NN(c2ccccc2)C(=O)C1/C=C1/C(=O)NC(=O)N(c2cc(C)cc(C)c2)C1=O (stereo unspecified)	75*	-22	-2	10	20
CCOP(=O)(OCC)c1cc(C)c(O)c(C(C)(C)C)c1	-5	-3	·	-9	7
O=C(Cc1ccccc1)OCCNC(=O)c1cccnc1	71*	-8	92*	47	13
CN[C@H]1C[C@H]2O[C@@](C)([C@H]1OC)n1c3ccccc3c3c4c(c5c6ccccc6n2c5c31)C(=O)NC4	11	-13	-3	12	62*
COc1ccc(OC)c(N2C(=O)NC(=O)/C(=C\c3ccc([N+](=O)[O-])s3)C2=O)c1	6	-62	0	-34	49
O=C1NC(=O)N(c2ccccc2)C(=O)/C1=C\c1ccc([N+](=O)[O-])s1	10	-89	·	-25	69*
O=C1/C(=C/c2ccccc2Cl)N2CCC1CC2	-2	-5	·	-4	-9
O=c1oc2ccccc2c(O)c1C(c1ccccn1)c1c(O)c2ccccc2oc1=O	-1	-11	·	-14	14
Cc1ccccc1CN1CCN(C(=O)Cc2ccccc2)CC1	64	4	7	34	29
COc1ccc(CN2CCN(c3ccccc3F)CC2)cc1O	58	-3	0	81*	27
O=C1NC(=O)N(c2ccccc2)C(=O)/C1=C\C=C\c1ccccc1	-4	-11	·	-1	70*
COc1cc(/C=C/c2nc3ccccc3c(=O)n2-c2cccc(O)c2)ccc1O	52	-41	·	63*	96*
Fc1ccccc1N1CCN(Cc2ccc3c(c2)OCO3)CC1	77*	2	-3	48	33
C=CCNC(=O)c1c(N)n(Cc2ccco2)c2nc3ccccc3nc12	6	-26	-1	-10	57*
N/C(=N\N=C/c1ccc(-c2ccc(O)c(C(=O)O)c2)o1)N[N+](=O)[O-]	95*[fluorescence artefact?]	-69	-1	24	87*
c1ccc2c(CNC3CCCCCC3)c[nH]c2c1	0	-7	3	-46	-9
COc1ccc2c(c1)NP(=S)(Oc1ccccc1)N2 (stereo unspecified)	14	4	·	-51	52*
Cc1ccc(CN2CCN(Cc3ccccc3F)CC2)cc1	57	4	-3	7	16
CCCN(CC#CCOc1ccc(OC)cc1)CCC	94*	-13	0	21	19
SMILES	14-3-3 Bad PPI	NCF1 inh	Bim-Mcl-1	Mcl1-Bid inh	Mcl1 Noxa PPI
O=C1NC(=O)N(c2ccccc2)C(=O)/C1=C\c1ccc([N+](=O)[O-])o1	57	-92	·	10	63*
CCN(CC)c1ccc(/C=C2/C(=O)NC(=O)N(CC3CCCO3)C2=O)cc1 (stereo unspecified)	0	-95	-4	-29	27
CCC(=NCc1ccco1)c1c(O)n(-c2ccc(C)cc2)c(=O)[nH]c1=O	-16	-4	5	-23	-4
O=C(O)CCn1cc(C=C2C(=O)NC(=S)NC2=O)c(-c2cccc(Cl)c2)n1	30	14	1	14	97*
Fc1ccccc1N1CCN(Cc2c(F)cccc2F)CC1	60	-6	0	-35	11
Cc1ccccc1-n1c(O)c(/C=C2/C(c3ccccc3)=Nc3ccccc32)c(=O)[nH]c1=O	-1	-62	0	-33	7
CC[N+](C)(CC)CCCCOc1ccc2c(c1)C(=O)c1cc(OCCCC[N+](C)(CC)CC)ccc1-2	1	28	·	-18	5
CCN(CC)C(=O)c1ccc2c(c1)C1C(Cl)C(Sc3ccccc3[N+](=O)[O-])CC1C(C(=O)O)N2 (stereo unspecified)	40	46*	·	-1	63*
COc1ccc(CN2CCCCC2c2cccnc2)cc1C (stereo unspecified)	55	2	2	-8	13
CCOC(=O)c1cc(C)sc1/N=C/C1C(=O)NC(=S)NC1=O	9	-9	-2	22	-43
Nc1c(C(=O)NCCc2ccccc2)c2nc3ccccc3nc2n1CCN1CCOCC1	76*[fluorescence artefact?]	-28	1	77*	15
C=C1C2C[C@H](O)C(C)(C)[C@@]2(O)[C@H](O)C[C@]23C[C@@](C)(O)[C@H](CC[C@H]12)[C@H]3OC(C)=O (stereo partly specified)	93*[fluorescence artefact?]	-3	1	-10	4
C[N+]1(C)[C@@H]2CC[C@H]1CC(OC(=O)C(CO)c1ccccc1)C2 (stereo partly specified)	-3	-10	-4	-14	13
O=C(COC(=O)Cc1ccccc1)Nc1cccnc1Cl	1	0	0	-17	-2
C=CCn1c(O)c(C(C)=NCC2CCCO2)c(=O)[nH]c1=O (stereo unspecified)	3	-12	·	78*	9
COc1ccccc1OCC#CCN1CCCC(C)C1 (stereo unspecified)	37	-5	-2	27	11
COc1ccc(C(=O)OC2CC[C@@]3(C)C4CCC5[C@]6(O)CC(O)[C@@]7(O)C(CN8CC(C)CCC8[C@@]7(C)O)[C@]6(O)C[C@@]53O[C@]24O)cc1OC (stereo partly specified)	-3	-2	·	12	6
Nc1c(C(=O)NCCN2CCOCC2)c2nc3ccccc3nc2n1Cc1ccccc1	3	-14	·	-8	9
CCC1C2Cn3c(nc4ccccc43)C1N(C)O2 (stereo unspecified)	-2	-9	·	-22	8
CCOc1ccc(-n2c(-c3ccoc3)nc3ccccc3c2=O)cc1	1	-6	-1	96*	-7
CN1C(=O)NC(=O)/C(=C/c2ccc([N+](=O)[O-])o2)C1=O	25	-48	·	-66	24
CCN(CC)CCNCC(=O)Nc1ccc(Cl)cc1C(=O)c1ccccc1	86*	-11	3	15	26
COc1ccccc1N1CCN(Cc2ccc(F)cc2)CC1	-6	5	0	-11	0
CCN(CC)P(=O)(NC(=O)C(Cl)(Cl)Cl)N(CC)CC.[Cl-].[Cl-].[Cl-].[Nd+3]	23	33*	0	25	16
